According to PubChem BioAssay AID1159580 (chemical genetic matrix, 2015):
The campaign covered roughly 5,500 compounds. About 2,000 (36%) were called active. Roughly 18% stayed inconclusive and do not appear here. Rule as the data show it: active = normalized growth mostly below about 0.91 (no sharp cut-off); inconclusive = no clear call, values can overlap the other calls; inactive = mostly above about 0.92. The list shows a part of the results.

Test: chemical genetic growth profiling, strain panel (AID 1159580);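 also: tested at 20 µM; growth read once vehicle control cultures reached saturation at 30 °C; 1 = growth at the plate median or of vehicle wells; lower values mean less growth of the strain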
Settings: growth OD
[1] = S. cerevisiae deletion strains, locus YHR030C, strain SLT2, active compounds read low
[2] = S. cerevisiae deletion strains, locus YHR079C, strain IRE1, active compounds read low
[3] = S. cerevisiae deletion strains, locus YJL095W, strain BCK1, active compounds read low
[4] = S. cerevisiae deletion strains, locus YJR066W, strain TOR1, active compounds read low
[5] = S. cerevisiae deletion strains, locus YLR113W, strain HOG1, active compounds read low
[6] = S. cerevisiae deletion strains, locus YNL183C, strain NPR1, active compounds read low
[7] = S. cerevisiae deletion strains, locus YOR231W, strain MKK1, active compounds read low
[8] = S. cerevisiae deletion strains, locus YPL256C, strain CLN2, active compounds read low
[9] = S. cerevisiae deletion strains, locus YDL101C, strain DUN1, active compounds read low

Measured: normalized growth

O=C1CN=C(c2ccccc2Cl)c2cc([N+](=O)[O-])ccc2N1
inactive: [1] 0.869 | [2] 0.965 | [3] 0.981 | [4] 0.945 | [5] 0.963 | [6] 0.9 | [7] 0.962 | [8] 0.924

O=[N+]([O-])c1cccc(-c2csc(Nc3ccccc3Cl)n2)c1
inactive: S. cerevisiae deletion strains, locus YAL013W, strain DEP1, active compounds read low 0.94 | S. cerevisiae deletion strains, locus YBR229C, strain ROT2, active compounds read low 0.966 | [9] 0.978 | S. cerevisiae deletion strains, locus YDR150W, strain NUM1, active compounds read low 0.934 | S. cerevisiae deletion strains, locus YEL061C, strain CIN8, active compounds read low 0.929 | S. cerevisiae deletion strains, locus YGR078C, strain PAC10, active compounds read low 0.938 | S. cerevisiae deletion strains, locus YGR229C, strain SMI1, active compounds read low 0.959 | S. cerevisiae deletion strains, locus YHR087W, strain rtc3, active compounds read low 0.955 | S. cerevisiae deletion strains, locus YJL187C, strain SWE1, active compounds read low 1.01 | S. cerevisiae deletion strains, locus YJR043C, strain POL32, active compounds read low 0.979 | S. cerevisiae deletion strains, locus YLR058C, strain SHM2 (second series), active compounds read low 0.964 | S. cerevisiae deletion strains, locus YMR219W, strain ESC1, active compounds read low 0.964 | S. cerevisiae deletion strains, locus YMR263W, strain SAP30, active compounds read low 0.945 | S. cerevisiae deletion strains, locus YNL153C, strain GIM3, active compounds read low 0.972 | S. cerevisiae deletion strains, locus YNL322C, strain KRE1, active compounds read low 0.977 | S. cerevisiae deletion strains, locus YPR135W, strain CTF4, active compounds read low 0.795 | S. cerevisiae strains, strain wild type, active compounds read low 0.915
active: [1] 0.418 | S. cerevisiae deletion strains, locus YJR075W, strain HOC1, active compounds read low 0.88 | S. cerevisiae deletion strains, locus YKL190W, strain CNB1, active compounds read low 0.907 | S. cerevisiae deletion strains, locus YLR039C, strain RIC1, active compounds read low 0.6 | S. cerevisiae deletion strains, locus YLR085C, strain ARP6, active compounds read low 0.571 | S. cerevisiae deletion strains, locus YLR262C, strain YPT6, active compounds read low 0.727 | S. cerevisiae deletion strains, locus YML094W, strain GIM5, active compounds read low 0.818 | S. cerevisiae deletion strains, locus YNL298W, strain CLA4 (second series), active compounds read low 0.82 | S. cerevisiae deletion strains, locus YNR030W, strain Alg12, active compounds read low 0.811 | S. cerevisiae deletion strains, locus YOL006C, strain TOP1, active compounds read low 0.638 | S. cerevisiae deletion strains, locus YPL055C, strain LGE1, active compounds read low 0.715 | S. cerevisiae deletion strains, locus YPL241C, strain CIN2, active compounds read low 0.82

O=[N+]([O-])c1ccc(-c2csc(Nc3ccncc3)n2)cc1
inactive: S. cerevisiae deletion strains, locus YAR019C, strain CDC15, active compounds read low 0.995 | S. cerevisiae deletion strains, locus YBL105C, strain PKC1, active compounds read low 0.978 | S. cerevisiae deletion strains, locus YBR135W, strain CKS1, active compounds read low 0.982 | S. cerevisiae deletion strains, locus YBR136W, strain MEC1, active compounds read low 0.996 | S. cerevisiae deletion strains, locus YBR160W, strain CDC28, active compounds read low 0.989 | S. cerevisiae deletion strains, locus YDL017W, strain CDC7, active compounds read low 0.99 | S. cerevisiae deletion strains, locus YDL028C, strain MPS1, active compounds read low 0.998 | [9] 0.99 | S. cerevisiae deletion strains, locus YDL108W, strain KIN28, active compounds read low 0.979 | S. cerevisiae deletion strains, locus YDL132W, strain cdc53, active compounds read low 0.982 | S. cerevisiae deletion strains, locus YDL214C, strain PRR2, active compounds read low 0.941 | S. cerevisiae deletion strains, locus YDR052C, strain DBF4, active compounds read low 0.992 | S. cerevisiae deletion strains, locus YDR054C, strain cdc34, active compounds read low 0.977 | S. cerevisiae deletion strains, locus YDR226W, strain ADK1, active compounds read low 0.985 | S. cerevisiae deletion strains, locus YDR477W, strain SNF1, active compounds read low 0.992 | S. cerevisiae deletion strains, locus YER123W, strain YCK3, active compounds read low 0.982 | S. cerevisiae deletion strains, locus YER133W, strain GLC7, active compounds read low 0.987 | S. cerevisiae deletion strains, locus YFL009W, strain cdc4, active compounds read low 0.981 | S. cerevisiae deletion strains, locus YFL029C, strain CAK1, active compounds read low 1.01 | S. cerevisiae deletion strains, locus YFR003C, strain YPI1, active compounds read low 0.98 | S. cerevisiae deletion strains, locus YFR019W, strain FAB1, active compounds read low 0.984 | S. cerevisiae deletion strains, locus YFR028C, strain CDC14, active compounds read low 0.996 | S. cerevisiae deletion strains, locus YGR040W, strain KSS1, active compounds read low 0.978 | S. cerevisiae deletion strains, locus YGR052W, strain FMP48, active compounds read low 1.01 | S. cerevisiae deletion strains, locus YGR092W, strain DBF2, active compounds read low 0.908 | [1] 1 | [2] 1.01 | S. cerevisiae deletion strains, locus YHR082C, strain KSP1, active compounds read low 1.08 | S. cerevisiae deletion strains, locus YHR205W, strain SCH9, active compounds read low 0.923 | S. cerevisiae deletion strains, locus YIL147C, strain SLN1, active compounds read low 0.991 | [3] 1.03 | S. cerevisiae deletion strains, locus YJL128C, strain PBS2, active compounds read low 0.943 | S. cerevisiae deletion strains, locus YJL157C, strain FAR1, active compounds read low 0.996 | S. cerevisiae deletion strains, locus YJR016C, strain ILV3, active compounds read low 0.978 | S. cerevisiae deletion strains, locus YJR066W, strain TOR1 (second series), active compounds read low 0.991 | [4] 0.968 | S. cerevisiae deletion strains, locus YKL048C, strain ELM1, active compounds read low 0.976 | S. cerevisiae deletion strains, locus YKL067W, strain YNK1, active compounds read low 0.941 | S. cerevisiae deletion strains, locus YKL101W, strain HSL1, active compounds read low 0.98 | S. cerevisiae deletion strains, locus YKL193C, strain SDS22, active compounds read low 0.988 | S. cerevisiae deletion strains, locus YKL203C, strain TOR2, active compounds read low 1.07 | [5] 0.981 | S. cerevisiae deletion strains, locus YLR133W, strain CKI1, active compounds read low 0.976 | S. cerevisiae deletion strains, locus YLR403W, strain SFP1, active compounds read low 1.01 | S. cerevisiae deletion strains, locus YML070W, strain DAK1, active compounds read low 0.991 | S. cerevisiae deletion strains, locus YMR001C, strain CDC5, active compounds read low 0.993 | S. cerevisiae deletion strains, locus YMR205C, strain PFK2 (second series), active compounds read low 0.973 | S. cerevisiae deletion strains, locus YMR277W, strain FCP1, active compounds read low 0.989 | S. cerevisiae deletion strains, locus YNL006W, strain LST8, active compounds read low 0.994 | S. cerevisiae deletion strains, locus YNL020C, strain ARK1, active compounds read low 0.975 | S. cerevisiae deletion strains, locus YNL161W, strain CBK1, active compounds read low 0.994 | [6] 1.02 | S. cerevisiae deletion strains, locus YNL207W, strain RIO2, active compounds read low 0.984 | S. cerevisiae deletion strains, locus YNL222W, strain SSU72, active compounds read low 0.996 | S. cerevisiae deletion strains, locus YNL307C, strain MCK1 (second series), active compounds read low 0.976 | S. cerevisiae deletion strains, locus YOL078W, strain AVO1, active compounds read low 0.986 | S. cerevisiae deletion strains, locus YOL136C, strain PFK27, active compounds read low 0.979 | S. cerevisiae deletion strains, locus YOR061W, strain CKA2, active compounds read low 0.957 | S. cerevisiae deletion strains, locus YOR119C, strain RIO1, active compounds read low 1.01 | [7] 0.97 | S. cerevisiae deletion strains, locus YOR329C, strain SCD5, active compounds read low 0.992 | S. cerevisiae deletion strains, locus YPL031C, strain PHO85, active compounds read low 0.98 | S. cerevisiae deletion strains, locus YPL153C, strain RAD53, active compounds read low 1 | S. cerevisiae deletion strains, locus YPL204W, strain HRR25, active compounds read low 0.982 | S. cerevisiae deletion strains, locus YPL209C, strain IPL1, active compounds read low 0.991 | [8] 1.03 | S. cerevisiae deletion strains, locus YPR025C, strain CCL1, active compounds read low 0.985 | S. cerevisiae deletion strains, locus YPR106W, strain ISR1, active compounds read low 0.98 | S. cerevisiae deletion strains, locus YPR111W, strain DBF20, active compounds read low 0.969 | S. cerevisiae deletion strains, strain NNK1, active compounds read low 0.996 | S. cerevisiae deletion strains, strain TSCII, active compounds read low 1
